According to PubChem BioAssay (NCATS):
“And” between values parts separate entries of the source, which are not always exact repeats. Equal entries are not always repeated. Records with an inconclusive call do not appear. The source made the active and inactive calls. Unless noted, the call rests on the fitted dose curve; in most records, active means well fitted curve in the direction sought with a large enough effect; inconclusive means small, poorly fitted or top-dose-only effect, or another doubt; inactive means no such curve, though single readings can be large; an effect the other way counts as inactive or inconclusive.

Tests used:
[1] = AP1 Signaling Pathway (AID 357; active means well fitted curve in either direction with a large enough effect, not every such curve was filed as active;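 further: ME-180 reporter cells stimulated with EGF at its EC50 level; on the % scale 0 is the no-effect control and ±100 the full control effect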); details: ME-180 AP-1-bla reporter, EGF-induced, beta-lactamase ratio, 5 h; at 7.69 µM (top of the series) unless noted
Method in brief: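 Cells are seeded overnight, exposed to compound titrations and an EC50 level of EGF for 5 hours at 37 °C, then loaded with CCF4 dye for 2.5 hours. Beta-lactamase activity under the AP-1 element is read as a blue/green ratio.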

[2] = target: Cytochrome P450 1A2 (Homo sapiens) (UniProt P05177); test: p450-cyp1a2 (AID 410; calls by dose curve; further: potency means the concentration at half of the fitted maximal effect;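 on activity change, negative = inhibition: -100% = full effect of reference inhibitor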)
Cytochrome P450 1A2 (Homo sapiens), sequence (P05177 whole entry, looked up): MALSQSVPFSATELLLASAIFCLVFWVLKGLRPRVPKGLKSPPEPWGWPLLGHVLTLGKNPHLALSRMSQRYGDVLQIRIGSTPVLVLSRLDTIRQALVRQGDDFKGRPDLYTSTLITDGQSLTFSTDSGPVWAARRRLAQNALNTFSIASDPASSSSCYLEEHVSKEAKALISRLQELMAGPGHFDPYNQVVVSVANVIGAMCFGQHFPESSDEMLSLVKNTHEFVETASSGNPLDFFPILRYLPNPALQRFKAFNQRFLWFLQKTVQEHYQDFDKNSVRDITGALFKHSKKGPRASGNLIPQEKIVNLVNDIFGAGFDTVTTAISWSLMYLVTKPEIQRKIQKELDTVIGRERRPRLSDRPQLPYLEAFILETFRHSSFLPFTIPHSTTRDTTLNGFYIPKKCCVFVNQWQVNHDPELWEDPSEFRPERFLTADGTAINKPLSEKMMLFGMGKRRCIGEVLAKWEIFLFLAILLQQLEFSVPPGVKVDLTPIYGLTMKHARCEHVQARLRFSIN
Method in brief: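 Luminescent readout of luciferin formed from Luciferin-ME by human CYP1A2; data normalized against complete inhibition by 57 uM furafylline. Enzyme 20nM, substrate 100uM at Km, 100mM KPO4 buffer, 60 min reaction at room temperature.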

[3] = NFAT Signaling Pathway (AID 444; active means well fitted curve in either direction with a large enough effect, not every such curve was filed as active;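 further: carbachol stimulus at about its EC50 of 1 µM final; on the % scale 0 is the no-effect control and ±100 the full control effect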); details: Jurkat NFAT-bla M1, carbachol, beta-lactamase ratio, 5 h; at 7.69 µM (top of the series) unless noted
Method in brief: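 Read-out: CCF4 FRET ratio (460 nm/530 nm) after 1 h RT dye loading, used for %activity and AC50 from titration series. Cells: Jurkat NFAT-β-lactamase/M1 line, treated with compound plus 1 uM carbachol for 5 h, 37 °C.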

[4] = Stat Signaling Pathway (AID 446; active means well fitted curve in either direction with a large enough effect, not every such curve was filed as active;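 further: ME-180 cervical cancer cells given 40 pM IL-6 alongside compound; SIE-controlled beta-lactamase reporter measured as 460/530 nm FRET emission ratio; on the % scale 0 is the no-effect control and ±100 the full control effect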); details: ME-180 SIE beta-lactamase reporter, IL-6 stimulated, 5 h; at 7.69 µM (top of the series) unless noted
Method in brief: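 ME-180 cells carrying a SIE-driven beta-lactamase reporter are stimulated with 40 pM IL-6 for 5 h at 37C in the presence of compound. The 460/530 nm FRET substrate ratio is read after 2.5 h at RT. Data are normalised to 300 pM IL-6 and to 125 nM JAK inhibitor controls.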

[5] = target: Glucocorticoid receptor (Homo sapiens) (UniProt P04150); test: GR-GFP Redistribution (AID 450;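 active means compounds whose dose series gives a full or clear partial fitted curve of increased nuclear translocation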; further: potency means the concentration at half of the fitted maximal effect); details: U2OS GR-GFP nuclear translocation, laser cytometry, 2 h
Glucocorticoid receptor (Homo sapiens), sequence (P04150 whole entry, looked up, the tested form may be a part): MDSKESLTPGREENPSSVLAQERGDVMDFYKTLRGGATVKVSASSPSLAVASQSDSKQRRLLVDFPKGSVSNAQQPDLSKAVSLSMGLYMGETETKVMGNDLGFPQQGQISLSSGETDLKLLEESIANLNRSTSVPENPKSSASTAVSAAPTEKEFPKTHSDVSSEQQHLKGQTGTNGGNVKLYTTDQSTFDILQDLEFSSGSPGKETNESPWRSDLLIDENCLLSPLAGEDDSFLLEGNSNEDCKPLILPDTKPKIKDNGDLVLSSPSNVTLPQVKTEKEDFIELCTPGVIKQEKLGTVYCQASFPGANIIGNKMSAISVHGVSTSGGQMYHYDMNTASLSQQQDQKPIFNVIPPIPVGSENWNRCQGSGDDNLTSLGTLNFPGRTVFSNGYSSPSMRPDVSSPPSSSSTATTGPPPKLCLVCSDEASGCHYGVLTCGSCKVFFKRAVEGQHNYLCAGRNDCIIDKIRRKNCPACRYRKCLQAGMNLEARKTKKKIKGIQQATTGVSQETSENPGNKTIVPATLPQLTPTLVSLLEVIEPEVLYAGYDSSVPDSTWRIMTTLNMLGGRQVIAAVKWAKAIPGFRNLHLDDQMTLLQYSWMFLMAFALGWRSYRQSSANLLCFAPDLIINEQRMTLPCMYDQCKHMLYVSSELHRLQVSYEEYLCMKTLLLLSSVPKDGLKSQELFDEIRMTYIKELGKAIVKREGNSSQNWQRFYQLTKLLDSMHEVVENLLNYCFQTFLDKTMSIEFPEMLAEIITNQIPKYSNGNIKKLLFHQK

[6] = target: Glucocorticoid receptor (Homo sapiens) (UniProt P04150); test: GR-EFC Redistribution (AID 451; calls by dose curve; further: potency means the concentration at half of the fitted maximal effect); details: CHO-K1 GR-EFC translocation, beta-gal luminescence, 2 h
Method in brief: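 Translocation of GR-ED fusion to nuclear EA restores b-gal, read by luminescence after 1 h room-temperature detection. Engineered CHO-K1 biosensor cells, 1,000/well, exposed 2 h at 37 C to titrations up to 46 uM final.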

[7] = target: 3',5'-cyclic-AMP phosphodiesterase 4B (Homo sapiens) (UniProt Q07343); test: qHTS Assay for Inhibitors of PDE-IV (AID 607; active means well fitted activation curve with a large enough effect in the main read-out, with a control signal flat, not every such curve was filed as active; further: % of control where 0% means no effect)
3',5'-cyclic-AMP phosphodiesterase 4B (Homo sapiens), sequence (Q07343 whole entry, looked up): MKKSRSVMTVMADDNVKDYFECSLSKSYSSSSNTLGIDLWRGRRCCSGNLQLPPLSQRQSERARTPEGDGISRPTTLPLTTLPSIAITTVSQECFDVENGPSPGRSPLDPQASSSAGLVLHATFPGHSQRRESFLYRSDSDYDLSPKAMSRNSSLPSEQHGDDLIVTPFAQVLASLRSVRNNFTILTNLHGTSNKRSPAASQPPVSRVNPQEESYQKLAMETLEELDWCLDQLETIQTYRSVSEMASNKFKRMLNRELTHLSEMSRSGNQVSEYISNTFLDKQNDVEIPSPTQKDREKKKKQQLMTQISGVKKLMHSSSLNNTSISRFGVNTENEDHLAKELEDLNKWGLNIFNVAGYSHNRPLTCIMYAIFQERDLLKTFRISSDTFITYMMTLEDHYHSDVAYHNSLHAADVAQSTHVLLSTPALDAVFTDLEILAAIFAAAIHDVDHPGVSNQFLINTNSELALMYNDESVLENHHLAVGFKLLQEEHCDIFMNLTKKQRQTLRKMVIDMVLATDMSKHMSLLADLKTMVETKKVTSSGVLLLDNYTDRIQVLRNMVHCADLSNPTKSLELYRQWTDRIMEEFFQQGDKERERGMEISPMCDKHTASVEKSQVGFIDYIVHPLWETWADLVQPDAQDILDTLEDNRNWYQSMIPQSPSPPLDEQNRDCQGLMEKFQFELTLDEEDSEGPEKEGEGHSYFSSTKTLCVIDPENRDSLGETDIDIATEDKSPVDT
Method in brief: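 HEK293 ACTOne cells with CNG channel (1000/well), endogenous PDE4; membrane potential dye, compounds up to 22.9 uM final. Fluorescence Ex 535/Em 590; RO 20-1724 (100 uM final) as reference.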

[8] = target: Guanine nucleotide-binding protein G(i) subunit alpha-1 (Homo sapiens) (UniProt P63096); test: qHTS Assay for Inhibitors of RGS12 GoLoco Motif Activity (Green Fluorophore) (AID 879);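 further: 0% = labeled peptide with Gαi1 and full inhibition = labeled peptide alone without protein; negative values mean loss of peptide binding seen as reduced polarization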
Guanine nucleotide-binding protein G(i) subunit alpha-1 (Homo sapiens), sequence (P63096 whole entry, looked up): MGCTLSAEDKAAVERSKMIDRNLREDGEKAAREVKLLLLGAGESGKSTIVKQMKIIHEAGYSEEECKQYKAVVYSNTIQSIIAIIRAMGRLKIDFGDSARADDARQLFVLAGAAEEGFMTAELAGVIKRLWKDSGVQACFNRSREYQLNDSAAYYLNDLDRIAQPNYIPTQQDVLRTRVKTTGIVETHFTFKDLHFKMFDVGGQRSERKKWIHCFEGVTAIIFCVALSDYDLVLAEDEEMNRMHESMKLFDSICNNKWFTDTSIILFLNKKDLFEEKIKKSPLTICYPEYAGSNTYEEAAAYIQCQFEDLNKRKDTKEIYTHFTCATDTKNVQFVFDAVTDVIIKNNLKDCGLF
Method in brief: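 Fluorescence polarization assay: 50 nM Gαi1 with 10 nM FITC-labeled RGS12 GoLoco peptide in 10 mM Tris pH 7.5, 150 mM NaCl, 0.1 mM GDP, 0.05% NP40, 10 min at room temperature with compound.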

[9] = target: Pyruvate kinase PKM (Homo sapiens) (UniProt P14618); test: qHTS Assay for Activators of Human Muscle Pyruvate Kinase (AID 954; active means well fitted curve in the direction sought with a large enough effect, not every such curve was filed as active;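 further: 0% = uninhibited enzyme and -100% = no enzyme or full thiadiazolimine inhibition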)
Pyruvate kinase PKM (Homo sapiens), sequence (P14618 whole entry, looked up): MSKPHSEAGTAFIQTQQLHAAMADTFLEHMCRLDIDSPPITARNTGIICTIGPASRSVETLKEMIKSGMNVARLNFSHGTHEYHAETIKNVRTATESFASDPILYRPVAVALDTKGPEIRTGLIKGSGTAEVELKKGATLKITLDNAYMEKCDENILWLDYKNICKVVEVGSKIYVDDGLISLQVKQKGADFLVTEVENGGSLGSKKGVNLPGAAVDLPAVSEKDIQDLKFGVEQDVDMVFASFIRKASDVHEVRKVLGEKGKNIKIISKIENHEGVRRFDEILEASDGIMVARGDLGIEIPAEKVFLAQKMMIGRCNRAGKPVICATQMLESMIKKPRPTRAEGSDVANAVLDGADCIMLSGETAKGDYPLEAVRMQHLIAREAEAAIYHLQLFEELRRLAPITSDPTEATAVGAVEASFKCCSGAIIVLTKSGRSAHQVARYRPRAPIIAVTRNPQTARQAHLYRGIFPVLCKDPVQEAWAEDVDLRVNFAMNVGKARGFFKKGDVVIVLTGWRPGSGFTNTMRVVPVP
Method in brief: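 Purified human PKM2 (0.1 nM) with 0.5 mM PEP (Km) and 0.1 mM ADP in 50 mM imidazole pH 7.2, KCl, MgCl2, 1 h at room temperature; ATP formed read by coupled luciferase luminescence. Normalized to no-enzyme/110 uM thiadiazolimine inhibition; 0.3 nM enzyme column for activation.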

[10] = target: Alpha-galactosidase A (Homo sapiens) (UniProt P06280); test: Counterscreen for Glucocerebrosidase Inhibitors: qHTS Assay for Human alpha-Galactosidase at pH 4.5 (AID 992); further: 0% is about no effect
Alpha-galactosidase A (Homo sapiens), sequence (P06280 whole entry, looked up): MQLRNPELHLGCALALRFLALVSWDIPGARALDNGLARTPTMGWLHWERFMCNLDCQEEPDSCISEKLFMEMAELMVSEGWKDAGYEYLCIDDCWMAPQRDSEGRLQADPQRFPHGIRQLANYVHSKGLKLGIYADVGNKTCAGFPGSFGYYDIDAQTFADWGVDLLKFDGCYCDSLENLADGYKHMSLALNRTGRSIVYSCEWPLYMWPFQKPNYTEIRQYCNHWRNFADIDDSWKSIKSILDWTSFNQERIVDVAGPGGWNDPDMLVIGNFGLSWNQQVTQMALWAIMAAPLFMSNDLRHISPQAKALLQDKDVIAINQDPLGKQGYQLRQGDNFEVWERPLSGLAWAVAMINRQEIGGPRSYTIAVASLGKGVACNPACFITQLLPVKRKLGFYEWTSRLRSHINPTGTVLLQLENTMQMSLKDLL
Method in brief: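 Human enzyme (2 nM) with 80 uM 4-methylumbelliferyl alpha-D-galactopyranoside in 50 mM citric acid, 0.005% Tween-20, pH 4.5, 20 min at room temperature. Compounds 0.7 nM–77 uM; fluorescence Ex 365/Em 440 after pH 10 stop; AC50 from Hill fits.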

[11] = target: alpha-glucosidase (Oryza sativa, rice) (UniProt Q653V4); test: Counterscreen for Glucocerebrosidase Inhibitors: qHTS Assay for Rice alpha-Glucosidase at pH 5.0 (AID 997);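 further: 0% = full activity with enzyme and -100% = basal without enzyme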
Method in brief: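 Rice alpha-glucosidase (4 nM final) with 400 uM 4-methylumbelliferyl-alpha-D-glucopyranoside in citrate buffer pH 5.0, 20 min at room temperature, stopped at pH 10; fluorescence 365/440 nm, compounds 0.7 nM–77 uM, AC50 from Hill fits.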

[12] = target: Endonuclease 4 (Escherichia coli (strain K12)) (UniProt P0A6C1); test: Counterscreen for APE1 Inhibitors: qHTS Validation Assay for Inhibitors of Endonuclease IV (AID 1708); further: on the % scale 0 is the no-effect control and ±100 the full control effect
Method in brief: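 qHTS concentration-response format; LOPAC1280 tested under APE1-screen conditions. 2 nM enzyme, 15 min compound preincubation at RT, then 50 nM TAMRA/BHQ-2 abasic substrate; kinetic fluorescence read, three reads at 60 s intervals.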

[13] = qHTS Assay for Modulators of Human Peripheral Myelin Protein 22 (PMP22) Expression/Activity (AID 1967; active means well fitted curve in the direction sought with a large enough effect in the signal ratio; the % refers to the signal ratio;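 further: 0% = untreated cells and 100% end not stated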)
Method in brief: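 Quantitative HTS in a mouse Schwann cell line expressing dual click beetle luciferases: Pmp22 promoter (green) and control EF-alpha promoter (red). After 24h treatment, corrected green/red signal ratio gave %Activity relative to untreated cells.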

[14] = qHTS for differential inhibitors of proliferation of Plasmodium falciparum line 7G8 (AID 1815);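 further: parasite growth measured after three days of incubation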; further: potency means the concentration at half of the fitted maximal effect;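 on activity change, negative = inhibition: plate controls were vehicle wells for no effect and reference inhibitor wells for full effect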
[15] = qHTS for differential inhibitors of proliferation of Plasmodium falciparum line GB4 (AID 1816); details: Potency: Plasmodium falciparum GB4 proliferation inhibition;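 further: parasite growth measured after 72 h incubation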; further: potency means the concentration at half of the fitted maximal effect;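 on activity change, negative = inhibition: 0% = vehicle DMSO and -100% = reference inhibitor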
[16] = qHTS for differential inhibitors of proliferation of Plasmodium falciparum line HB3 (AID 1886); details: Potency: Plasmodium falciparum HB3 proliferation inhibition;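 further: parasites grown with compound for 72 h before SYBR Green readout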; further: potency means the concentration at half of the fitted maximal effect;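 on activity change, negative = inhibition: plate controls were vehicle for no effect and reference inhibitor for full effect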
[17] = qHTS for differential inhibitors of proliferation of Plasmodium falciparum line W2 (AID 1883); details: Potency: Plasmodium falciparum W2 proliferation inhibition;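 further: parasites grown with compound for 72 h before lysis and staining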; further: potency means the concentration at half of the fitted maximal effect;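 on activity change, negative = inhibition: 0% = vehicle wells and -100% = control inhibitor wells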
[18] = target: RecQ-like DNA helicase BLM (Homo sapiens) (UniProt P54132); test: qHTS Validation Assay for Inhibitors of Bloom's syndrome helicase (BLM) (AID 2364); further: potency means the concentration at half of the fitted maximal effect;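 on activity change, negative = inhibition: plate controls were DMSO vehicle for no effect and enzyme-free control for full effect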
RecQ-like DNA helicase BLM (Homo sapiens), sequence (P54132 whole entry, looked up): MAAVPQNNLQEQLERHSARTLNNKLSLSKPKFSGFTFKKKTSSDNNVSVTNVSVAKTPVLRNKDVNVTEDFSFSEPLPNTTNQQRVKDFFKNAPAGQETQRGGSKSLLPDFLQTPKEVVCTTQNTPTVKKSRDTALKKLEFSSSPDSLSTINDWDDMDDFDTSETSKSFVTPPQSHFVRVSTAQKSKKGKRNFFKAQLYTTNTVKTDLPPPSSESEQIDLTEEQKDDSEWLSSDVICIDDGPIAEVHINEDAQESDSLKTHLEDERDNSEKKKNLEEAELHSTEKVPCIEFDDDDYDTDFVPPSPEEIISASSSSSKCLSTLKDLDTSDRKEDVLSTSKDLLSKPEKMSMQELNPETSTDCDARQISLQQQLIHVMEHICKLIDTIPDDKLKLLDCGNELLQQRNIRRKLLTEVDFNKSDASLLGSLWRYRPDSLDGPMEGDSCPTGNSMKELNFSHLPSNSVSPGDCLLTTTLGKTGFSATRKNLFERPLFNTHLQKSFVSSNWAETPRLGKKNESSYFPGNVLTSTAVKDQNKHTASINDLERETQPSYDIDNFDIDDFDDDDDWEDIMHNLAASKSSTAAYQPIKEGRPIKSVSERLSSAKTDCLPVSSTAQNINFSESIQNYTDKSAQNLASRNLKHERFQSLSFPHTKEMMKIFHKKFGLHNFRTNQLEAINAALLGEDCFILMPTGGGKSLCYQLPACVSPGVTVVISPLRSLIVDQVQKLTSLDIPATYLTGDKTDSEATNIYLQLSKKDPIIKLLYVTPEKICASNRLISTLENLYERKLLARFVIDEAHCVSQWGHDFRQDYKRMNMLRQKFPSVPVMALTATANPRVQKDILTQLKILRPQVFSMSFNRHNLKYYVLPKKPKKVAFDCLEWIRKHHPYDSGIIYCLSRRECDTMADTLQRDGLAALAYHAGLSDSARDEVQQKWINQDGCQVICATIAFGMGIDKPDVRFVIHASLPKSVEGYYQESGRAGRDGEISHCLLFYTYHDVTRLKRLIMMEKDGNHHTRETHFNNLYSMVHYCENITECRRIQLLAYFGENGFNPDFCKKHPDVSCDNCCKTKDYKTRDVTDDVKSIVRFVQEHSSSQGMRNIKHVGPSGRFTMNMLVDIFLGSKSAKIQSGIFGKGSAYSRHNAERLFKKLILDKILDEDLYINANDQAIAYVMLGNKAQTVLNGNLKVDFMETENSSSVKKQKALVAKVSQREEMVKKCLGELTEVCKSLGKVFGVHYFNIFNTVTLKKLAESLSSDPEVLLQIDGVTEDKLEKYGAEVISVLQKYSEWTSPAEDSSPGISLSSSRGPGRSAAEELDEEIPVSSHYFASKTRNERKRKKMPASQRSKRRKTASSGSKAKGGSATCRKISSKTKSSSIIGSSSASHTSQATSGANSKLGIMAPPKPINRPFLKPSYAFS
Method in brief: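 Forked 20-bp duplex substrate (200 nM, TAMRA/BHQ-2) plus 2 mM ATP added after 15 min compound preincubation with 50 nM enzyme, pH 8.0, poly(dI-dC) 2.5 ug/ml. Strand separation followed by fluorescence (525/598 nm) over 2 h, normalized to enzyme-free and DMSO controls.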

[19] = qHTS profiling for inhibitors of Plasmodium falciparum proliferation (AID 504749); further: potency means the concentration at half of the fitted maximal effect;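 on activity, negative = inhibition: 0% = DMSO vehicle and full inhibition = artemisinin control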; on all read-outs here: nearly all actives have a fitted effect of over 60% in size; details: P. falciparum in erythrocytes, SYBR Green DNA, 72 h; for activity, negative = inhibition: at 28.7 µM (top of the series)
Method in brief: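 Infected RBCs, 0.3% parasitemia/2.5% Hct final; cpd 72 h, 37 C, 5% CO2; lysis buffer with saponin/triton/SYBR Green I, o/n RT dark; FI 485/535; norm. to artemisinin (0.29 uM) and DMSO.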

[20] = qHTS Assay for Lipid Storage Modulators (AID 1519; calls by dose curve); details: Drosophila S3 cells, BODIPY lipid droplet/cell ratio, laser cytometry, cells loaded with oleic acid; for activity change, negative = inhibition: at 57.5 µM (top of the series)
Method in brief: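 Cells seeded at 5,000 per well were treated with compounds over a concentration series and loaded with oleic acid (400 uM, as added). Lipid droplet fluorescence (488 nm excitation, 500-530 nm channel) was read by laser-scanning cytometry and normalized to 20 uM Triacsin C.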

[21] = measured here: cell count channel max response
[22] = measured here: lipid channel max response

CC(=O)NCCc1ccc(O)c(O)c1
inactive: activity change, negative = inhibition [1] -4.94% [at 38 µM] | Potency [2] | activity change, negative = inhibition [3] 11.3% [at 38 µM] | activity, negative = inhibition [4] 5.1% [at 38 µM] | Potency [5] > 46 µM | Potency [6] > 46 µM | Potency [7] | outcome [8] | outcome [9] | outcome [10] | outcome [11] | outcome [12] | outcome [13]

Nc1ncnc2c1ncn2[C@@H]1O[C@H](C(=O)NC2CC2)[C@H](O)[C@H]1O
inactive: outcome [12] | Potency [14] | Potency [15] | Potency [16] | outcome [13]

O=[N+]([O-])c1ccc(CSc2ncnc3c2ncn3[C@@H]2O[C@H](CO)[C@H](O)[C@H]2O)cc1
inactive: outcome [12] | Potency [15] | outcome [13]

CN1CCc2cc(Cl)c(O)cc2C(c2ccccc2)C1 (configuration not stated)
inactive: outcome [13] | Potency [18]
active: Potency [14] 7.94 µM | Potency [15] 11.2 µM | Potency [17] 4.47 µM | Potency [16] 12.6 µM

NC(=S)c1ccc[n+]([C@@H]2O[C@@H](COP(=O)([O-])OP(=O)(O)OC[C@H]3O[C@@H](n4cnc5c(N)ncnc54)[C@H](OP(=O)(O)O)[C@H]3O)C(O)C2O)c1 (some centres not stated)
inactive: outcome [12] | Potency [14] | Potency [15] | Potency [17] | Potency [16] | outcome [13]

CC(C)CN(C)c1nc(N)c(C(=O)N=C(N)N)nc1Cl
active: Potency [2] 0.794 µM | Potency [14] 11.2 µM | Potency [15] 11.2 µM | Potency [17] 2.82 µM | Potency [16] 8.91 µM
inactive: activity change, negative = inhibition [3] -14% [at 38 µM] | activity, negative = inhibition [4] -2.92% [at 38 µM] | Potency [6] > 46 µM | Potency [7] | outcome [8] | outcome [9] | outcome [10] | outcome [11] | Potency [18]

CC(C)C[C@H]1C(=O)N2CCCC2[C@]2(O)O[C@](NC(=O)[C@@H]3C=C4c5cccc6[nH]c(Br)c(c56)C[C@H]4N(C)C3)(C(C)C)C(=O)N12 (some centres not stated)
active: Potency ([19]; parasite line A) 11.2 µM | Potency ([19]; parasite line B) 5.62 µM

CC(=O)[C@@]1(O)CC[C@H]2C3CCC4=CC(=O)CC[C@]4(C)C3CC[C@@]21C (some centres not stated)
-12.2%: max response [20, 21]
-12.4%: max response [20, 22]
inactive: activity change, negative = inhibition [20] 1.08% | outcome [13]

COc1cc(=O)n(C)c2c(OCC(O)C(C)(C)O)cccc12 (configuration not stated)
inactive: outcome [12] | Potency [14] | Potency [15] | Potency [17] | Potency [16] | outcome [13]

Cc1ccccc1N1CCN(S(=O)(=O)C[C@]23CCC(CC2NC(=O)[C@@H](N)CCS(C)(=O)=O)C3(C)C)CC1 (some centres not stated)
-10.9%: max response [20, 22]
-14.5%: max response [20, 21]
active: Potency [17] 12.6 µM
inactive: activity change, negative = inhibition [20] 0.353% | Potency [16]

COc1ccc(CCNC[C@@H](O)c2ccc(O)cc2)cc1OC
inactive: outcome [12] | Potency [14] | Potency [15] | Potency [16] | outcome [13] | Potency [18] | activity, negative = inhibition ([19]; parasite line A) 10.4% | activity, negative = inhibition ([19]; parasite line B) 8.86%

C[C@H](Cc1ccccc1)Nc1ncnc2c1ncn2[C@@H]1O[C@H](CO)[C@H](O)[C@H]1O
inactive: outcome [12] | Potency [14] | Potency [15] | Potency [16] | Potency [18]

CC(C)(C)[C@]1(O)CCN2CC3c4ccccc4CCc4cccc(c43)[C@@H]2C1 (some centres not stated)
active: Potency [14] 5.62 µM and 5.01 µM | Potency [15] 6.31 µM and 5.01 µM | Potency [17] 2.82 µM and 2.24 µM | Potency [16] 12.6 µM and 6.31 µM

N.N.N.N.N.N.N.N.N.N.N.N.N.N.O.O.[Cl-].[Cl-].[Cl-].[Cl-].[Cl-].[Cl-].[Ru].[Ru].[Ru]
45.1%: max response [20, 22]
active: Potency [18] 12.6 µM
40.4%: max response [20, 21]
inactive: activity change, negative = inhibition [20] 3.46%

CCCCCCCCCCCCCCC/C=C/[C@@H](O)[C@H](NC(=O)CCCCCCCCCCCCC)OC (tested in a mixture with another compound)
inactive: outcome [12] | Potency [14] | Potency [15] | Potency [17] | Potency [16] | outcome [13]

OC[C@H]1O[C@@H](n2cnc3c(Nc4ccccc4)ncnc32)[C@H](O)[C@H]1O
inactive: outcome [12] | Potency [14] | Potency [15] | Potency [17] | Potency [16] | Potency [18]

CNc1ncnc2c1ncn2[C@@H]1O[C@H](CO)[C@H](O)[C@H]1O
inactive: outcome [12] | Potency [14] | Potency [15] | Potency [17] | Potency [16]

N[C@H](Cc1ccc(O)c(O)c1)C(=O)O
inactive: outcome [12] | Potency [14] | Potency [15] | Potency [17] | Potency [16] | outcome [13] | activity, negative = inhibition ([19]; parasite line A) 9.99% | activity, negative = inhibition ([19]; parasite line B) 20.6%
active: Potency [18] 28.2 µM

CSc1nc(N)c2ncn([C@@H]3O[C@H](COP(=O)(O)OP(=O)(O)O)[C@H](O)[C@H]3O)c2n1
inactive: Potency [14] | Potency [15] | Potency [17] | Potency [16] | outcome [13]

NC(=S)NCCCC(N)C(=O)O (configuration not stated)
inactive: outcome [12] | Potency [14] | Potency [17] | Potency [16]

CN(C)C1C(=O)C(C(N)=O)=C(O)[C@@]2(O)C(=O)C3=C(O)c4c(O)ccc(Cl)c4[C@@H](O)C3C[C@@H]12 (some centres not stated)
inactive: outcome [13]
active: Potency [17] 0.891 µM

OC[C@H]1O[C@@H](n2cnc3c(NC4CCCC4)ncnc32)[C@H](O)[C@H]1O
inactive: outcome [12] | Potency [15] | Potency [16] | Potency [18]

COc1cc2c(cc1OC)C(c1ccccc1)CN(C)CC2 (configuration not stated)
inactive: outcome [12] | outcome [13] | Potency [18] | activity, negative = inhibition ([19]; parasite line A) -10.7% | activity, negative = inhibition ([19]; parasite line B) -13.2%
active: Potency [17] 7.94 µM
